Measurements from the supplement of paper PMC10849652.
Targets with a hit are over-represented here; the source holds about 7,900 in all. About 0.6% of all pairs of compound and target were hits. Values without a mark were called inactive.

Legend:
Test in all cases: log2 fold change, soluble protein after heating vs DMSO (PISA); higher = thermal stabilisation; K562 cells, 10 uM, 30 min; active = over 0.2 and 3.5 SD of the protein, either way, in both replicates (recomputed)
erlotinib = compound: C#Cc1cccc(Nc2ncnc3cc(OCCOC)c(OCCOC)cc23)c1 [erlotinib]
Procedure, shortened: (§1)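 Soluble protein was defined as the supernatant after 21,000xg for 90 min. It came from K562 cells at 2×10^6 cells/mL given 10 μM compound for 30 min, heated in aliquots for 3 min across 48°C-58°C, pooled, and extracted in PBS with 0.5% NP-40 at 4°C, and was quantified by TMTpro 16plex LC-MS/MS with equalised channel sums. Thermal stability against control samples, from duplicates, is reported as log2 fold change.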

[1] = compound: C/C(=N\NC(=O)C1=CC(=CC=C1)S(=O)(=O)N2CCOCC2)/C3=C(C=CC(=C3)Cl)O
Procedure, shortened: as §1

[2] = compound: C1=CC(=C(C=C1Cl)C2=NC3=NC=CN=C3C(=N2)NC4=CC=NC=C4)F
Procedure, shortened: as §1

[3] = compound: C1=CC(=CC=C1C2=NC3=C(N2)C=C(C=C3)C(=O)N)OC4=CC=C(C=C4)Cl
Procedure, shortened: as §1

[4] = compound: C1=CC2=C(C=CC(=C2)/C=C\3/C(=O)NC(=NCC4=CC=CS4)S3)N=C1
Procedure, shortened: as §1

[5] = compound: C1=CC2=NC=CN=C2C=C1/C=C/3\C(=O)NC(=O)S3
Procedure, shortened: as §1

[6] = compound: C1=CC=C(C=C1)C2=NC(=C(N2)C3=CC=NC=C3)C4=CC(=C(C=C4)Cl)O
Procedure, shortened: as §1

[7] = compound: C1=CC=C2C(=C1)C3=NNC4=CC=CC(=C43)C2=O
Procedure, shortened: as §1

[8] = compound: C1CCN(C1)C(=O)NC2=CC=CC(=C2)NC3=NC=C(C(=N3)NCCC4=CN=CN4)Br
Procedure, shortened: as §1

[9] = compound: C1CN(CCC1(CC2=CC=C(C=C2)Cl)N)C3=NC=NC4=C3C=CN4
Procedure, shortened: as §1

IRAK-1-4 Inhibitor I = compound: C1COCCN1CCN2C3=CC=CC=C3N=C2NC(=O)C4=CC(=CC=C4)[N+](=O)[O-] [IRAK-1-4 Inhibitor I]
Procedure, shortened: as §1

ibrutinib = compound: C=CC(=O)N1CCC[C@@H](n2nc(-c3ccc(Oc4ccccc4)cc3)c3c(N)ncnc32)C1 [ibrutinib]
Procedure, shortened: as §1

[10] = compound: CC(=O)c1cnc2ccc(-c3cc(Cl)c(O)c(Cl)c3)nc2c1N[C@H]1CC[C@H](CN(C)C)CC1
Procedure, shortened: as §1

ralimetinib = compound: CC(C)(C)Cn1c(N)nc2ccc(-c3[nH]c(C(C)(C)C)nc3-c3ccc(F)cc3)nc21 [ralimetinib]
Procedure, shortened: as §1

[11] = compound: CC(C)(O)CC(=O)NCCn1ccc2ncnc(Nc3ccc(Oc4cccc(C(F)(F)F)c4)c(Cl)c3)c21
Procedure, shortened: as §1

[12] = compound: CC(C)C1=C2N=C(C=C(N2N=C1)NCC3=CC=CC=C3)NCCCCCCN
Procedure, shortened: as §1

[13] = compound: CC(C)C[C@@H](C=O)NC(=O)[C@H](CC(C)C)NC(=O)[C@H](CC(C)C)NC(=O)OCc1ccccc1
Procedure, shortened: as §1

pinometostat = compound: CC(C)N(C[C@H]1O[C@@H](n2cnc3c(N)ncnc32)[C@H](O)[C@@H]1O)[C@H]1C[C@@H](CCc2nc3cc(C(C)(C)C)ccc3[nH]2)C1 [pinometostat]
Procedure, shortened: as §1

[14] = compound: CC1=C(C(CC(=O)N1)C2=CC=C(C=C2)C(F)(F)F)C(=O)NC3=C(C=C4C(=C3)C=NN4)F
Procedure, shortened: as §1

[15] = compound: CC1=C(C2=C(C=C1)C(=O)C3=CC=CC=C3N2CCCN)C
Procedure, shortened: as §1

Chain of UniProt Q8NHS3 (Q8NHS3 whole entry, looked up): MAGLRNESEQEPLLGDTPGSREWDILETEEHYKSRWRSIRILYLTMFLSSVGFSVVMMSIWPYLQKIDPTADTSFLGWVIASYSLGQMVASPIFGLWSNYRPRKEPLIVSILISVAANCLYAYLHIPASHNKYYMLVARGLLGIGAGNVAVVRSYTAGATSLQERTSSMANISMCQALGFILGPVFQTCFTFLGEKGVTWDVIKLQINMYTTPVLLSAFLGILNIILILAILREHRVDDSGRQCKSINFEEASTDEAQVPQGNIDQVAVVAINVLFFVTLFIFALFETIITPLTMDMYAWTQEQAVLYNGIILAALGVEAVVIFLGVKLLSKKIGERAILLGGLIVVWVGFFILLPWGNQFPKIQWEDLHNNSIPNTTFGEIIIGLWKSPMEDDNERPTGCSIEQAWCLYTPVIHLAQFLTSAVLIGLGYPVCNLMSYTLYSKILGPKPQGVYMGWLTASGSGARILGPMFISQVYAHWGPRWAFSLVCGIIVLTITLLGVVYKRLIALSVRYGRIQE
Chain of UniProt Q14680 (Q14680 whole entry, looked up): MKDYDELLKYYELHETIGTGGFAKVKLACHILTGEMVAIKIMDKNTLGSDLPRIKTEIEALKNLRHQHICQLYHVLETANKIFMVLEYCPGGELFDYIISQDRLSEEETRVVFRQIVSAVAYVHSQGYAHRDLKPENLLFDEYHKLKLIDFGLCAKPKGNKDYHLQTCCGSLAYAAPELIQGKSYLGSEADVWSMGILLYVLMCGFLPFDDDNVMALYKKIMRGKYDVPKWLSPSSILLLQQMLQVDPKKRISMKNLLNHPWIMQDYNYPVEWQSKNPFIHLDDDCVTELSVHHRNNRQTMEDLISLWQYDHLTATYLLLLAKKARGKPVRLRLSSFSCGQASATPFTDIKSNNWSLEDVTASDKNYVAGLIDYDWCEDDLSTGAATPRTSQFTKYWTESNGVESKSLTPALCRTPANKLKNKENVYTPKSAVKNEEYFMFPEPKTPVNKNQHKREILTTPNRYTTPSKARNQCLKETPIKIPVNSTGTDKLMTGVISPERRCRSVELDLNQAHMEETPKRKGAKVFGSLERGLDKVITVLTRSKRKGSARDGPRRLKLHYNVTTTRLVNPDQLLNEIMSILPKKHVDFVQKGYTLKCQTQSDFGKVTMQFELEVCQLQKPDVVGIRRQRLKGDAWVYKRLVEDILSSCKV
Chain of UniProt Q9NQX7 (Q9NQX7 whole entry, looked up): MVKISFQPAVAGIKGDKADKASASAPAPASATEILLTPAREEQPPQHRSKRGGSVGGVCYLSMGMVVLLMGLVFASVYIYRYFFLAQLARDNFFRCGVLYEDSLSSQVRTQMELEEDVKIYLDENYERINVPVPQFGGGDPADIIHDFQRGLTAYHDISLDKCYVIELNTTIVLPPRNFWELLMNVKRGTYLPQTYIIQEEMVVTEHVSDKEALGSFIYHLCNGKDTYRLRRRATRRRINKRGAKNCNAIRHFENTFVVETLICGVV
Chain of UniProt O43513 (O43513 whole entry, looked up): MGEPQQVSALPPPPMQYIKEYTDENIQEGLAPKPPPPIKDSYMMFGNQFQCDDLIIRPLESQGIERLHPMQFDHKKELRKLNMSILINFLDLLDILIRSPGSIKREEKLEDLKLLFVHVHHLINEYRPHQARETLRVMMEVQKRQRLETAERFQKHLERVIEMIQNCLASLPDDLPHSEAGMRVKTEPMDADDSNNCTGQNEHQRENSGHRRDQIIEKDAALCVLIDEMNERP
Chain of UniProt Q14653 (Q14653 whole entry, looked up): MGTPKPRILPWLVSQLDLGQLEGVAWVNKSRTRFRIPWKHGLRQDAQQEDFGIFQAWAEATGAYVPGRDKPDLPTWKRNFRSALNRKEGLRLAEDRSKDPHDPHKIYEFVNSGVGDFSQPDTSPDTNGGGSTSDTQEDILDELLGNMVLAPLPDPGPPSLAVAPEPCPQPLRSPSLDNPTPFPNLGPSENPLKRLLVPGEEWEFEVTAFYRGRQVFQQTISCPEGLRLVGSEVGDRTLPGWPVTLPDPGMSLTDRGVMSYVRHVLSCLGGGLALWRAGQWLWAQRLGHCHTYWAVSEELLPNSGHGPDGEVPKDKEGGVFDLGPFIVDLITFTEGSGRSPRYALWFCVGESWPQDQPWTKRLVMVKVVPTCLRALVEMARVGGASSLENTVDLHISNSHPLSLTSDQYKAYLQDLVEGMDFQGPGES
Chain of UniProt P51884 (P51884 whole entry, looked up): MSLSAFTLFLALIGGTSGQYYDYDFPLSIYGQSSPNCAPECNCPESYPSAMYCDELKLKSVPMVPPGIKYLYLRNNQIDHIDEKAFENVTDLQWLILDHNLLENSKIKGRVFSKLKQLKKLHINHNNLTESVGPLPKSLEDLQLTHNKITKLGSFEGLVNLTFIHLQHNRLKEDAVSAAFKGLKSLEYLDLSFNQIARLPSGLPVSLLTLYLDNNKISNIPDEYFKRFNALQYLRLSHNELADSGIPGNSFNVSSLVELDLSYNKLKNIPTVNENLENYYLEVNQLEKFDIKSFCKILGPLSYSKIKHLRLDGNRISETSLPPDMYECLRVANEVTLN
Chain of UniProt Q96QZ7 (Q96QZ7 whole entry, looked up): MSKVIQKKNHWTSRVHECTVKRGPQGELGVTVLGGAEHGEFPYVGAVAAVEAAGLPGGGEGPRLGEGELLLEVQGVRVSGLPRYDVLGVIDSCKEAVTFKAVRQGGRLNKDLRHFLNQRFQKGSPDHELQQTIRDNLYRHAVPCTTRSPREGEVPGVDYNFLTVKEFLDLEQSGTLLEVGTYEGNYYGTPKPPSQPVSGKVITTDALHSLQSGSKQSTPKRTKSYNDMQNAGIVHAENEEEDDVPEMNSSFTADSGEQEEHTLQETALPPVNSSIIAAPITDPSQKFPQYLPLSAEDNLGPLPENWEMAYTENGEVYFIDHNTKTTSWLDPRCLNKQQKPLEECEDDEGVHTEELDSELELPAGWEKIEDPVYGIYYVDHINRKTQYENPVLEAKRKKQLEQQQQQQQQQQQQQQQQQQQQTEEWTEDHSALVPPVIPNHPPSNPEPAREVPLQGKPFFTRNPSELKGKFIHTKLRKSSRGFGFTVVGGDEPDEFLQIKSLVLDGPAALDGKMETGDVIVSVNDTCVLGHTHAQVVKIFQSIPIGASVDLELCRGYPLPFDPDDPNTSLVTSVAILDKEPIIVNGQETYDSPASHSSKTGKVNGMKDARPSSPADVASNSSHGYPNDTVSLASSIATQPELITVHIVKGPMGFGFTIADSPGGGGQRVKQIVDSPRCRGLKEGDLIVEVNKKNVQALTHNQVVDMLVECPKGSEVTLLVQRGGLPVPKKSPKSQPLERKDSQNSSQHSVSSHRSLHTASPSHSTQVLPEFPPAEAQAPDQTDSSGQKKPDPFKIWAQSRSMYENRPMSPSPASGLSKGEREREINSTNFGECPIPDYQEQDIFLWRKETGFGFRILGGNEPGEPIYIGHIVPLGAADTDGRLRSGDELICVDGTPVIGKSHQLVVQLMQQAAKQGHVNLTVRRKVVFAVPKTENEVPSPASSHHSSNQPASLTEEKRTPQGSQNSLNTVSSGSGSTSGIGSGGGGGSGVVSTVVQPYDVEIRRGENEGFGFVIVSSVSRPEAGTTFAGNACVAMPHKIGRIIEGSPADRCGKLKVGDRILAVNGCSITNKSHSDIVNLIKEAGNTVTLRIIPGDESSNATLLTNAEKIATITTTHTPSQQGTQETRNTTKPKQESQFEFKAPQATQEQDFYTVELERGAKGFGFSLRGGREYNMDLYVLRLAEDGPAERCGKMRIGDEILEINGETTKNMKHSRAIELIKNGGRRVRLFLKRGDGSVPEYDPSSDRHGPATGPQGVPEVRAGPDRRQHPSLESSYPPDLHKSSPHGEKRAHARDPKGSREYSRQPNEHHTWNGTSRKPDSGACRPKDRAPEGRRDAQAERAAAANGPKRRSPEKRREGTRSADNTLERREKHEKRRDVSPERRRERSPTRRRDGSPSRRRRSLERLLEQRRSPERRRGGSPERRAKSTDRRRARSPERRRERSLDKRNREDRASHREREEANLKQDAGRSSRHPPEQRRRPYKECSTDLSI
Chain of UniProt Q9GZY8 (Q9GZY8 whole entry, looked up): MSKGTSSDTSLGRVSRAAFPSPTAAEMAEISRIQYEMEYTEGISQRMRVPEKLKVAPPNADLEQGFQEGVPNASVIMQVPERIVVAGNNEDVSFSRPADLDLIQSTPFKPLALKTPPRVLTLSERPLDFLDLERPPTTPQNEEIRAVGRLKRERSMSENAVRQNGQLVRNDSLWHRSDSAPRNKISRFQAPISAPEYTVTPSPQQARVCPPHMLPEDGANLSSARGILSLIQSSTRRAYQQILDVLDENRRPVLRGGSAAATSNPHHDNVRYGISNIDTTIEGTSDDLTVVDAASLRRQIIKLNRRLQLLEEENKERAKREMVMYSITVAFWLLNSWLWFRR
Chain of UniProt Q92551 (Q92551 whole entry, looked up): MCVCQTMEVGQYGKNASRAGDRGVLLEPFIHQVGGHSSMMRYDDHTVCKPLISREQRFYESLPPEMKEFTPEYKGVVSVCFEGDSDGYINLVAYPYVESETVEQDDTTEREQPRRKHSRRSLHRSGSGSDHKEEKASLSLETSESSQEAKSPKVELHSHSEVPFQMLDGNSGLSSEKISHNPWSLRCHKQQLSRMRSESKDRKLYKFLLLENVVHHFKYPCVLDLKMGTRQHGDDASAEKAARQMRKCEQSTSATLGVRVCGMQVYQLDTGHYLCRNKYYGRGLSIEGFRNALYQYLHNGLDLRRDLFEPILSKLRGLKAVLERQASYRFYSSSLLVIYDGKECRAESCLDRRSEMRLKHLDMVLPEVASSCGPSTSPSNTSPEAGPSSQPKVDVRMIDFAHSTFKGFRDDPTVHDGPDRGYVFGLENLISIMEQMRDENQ
Chain of UniProt Q9BRT3 (Q9BRT3 whole entry, looked up): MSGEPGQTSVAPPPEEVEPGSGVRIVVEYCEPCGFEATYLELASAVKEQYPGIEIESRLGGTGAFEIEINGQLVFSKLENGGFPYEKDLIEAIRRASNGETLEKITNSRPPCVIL

Row | Target | log2 fold change (erlotinib) | log2 fold change [1] | log2 fold change [2] | log2 fold change [3] | log2 fold change [4] | log2 fold change [5] | log2 fold change [6] | log2 fold change [7] | log2 fold change [8] | log2 fold change [9] | log2 fold change (IRAK-1-4 Inhibitor I) | log2 fold change (ibrutinib) | log2 fold change [10] | log2 fold change (ralimetinib) | log2 fold change [11] | log2 fold change [12] | log2 fold change [13] | log2 fold change (pinometostat) | log2 fold change [14] | log2 fold change [15]
1 | MED7 (UniProt O43513) | 0.065 | -0.109 | 0.041 | 0.053 | 0.065 | 0.015 | 0.017 | -0.152 | -0.114 | 0.039 | 0.042 | 0.042 | 0.001 | 0.113 | 0.022 | -0.078 | -0.068 | 0.113 | 0.403 (active) | 0.119
2 | MAGI1 (UniProt Q96QZ7) | -0.022 | 0 | -0.083 | 0.049 | -0.008 | 0.018 | -0.015 | -0.016 | 0.012 | -0.047 | 0 | 0.057 | -0.071 | 0.014 | 0.032 | -0.009 | 0.01 | 0.025 | -0.016 | 0.07
3 | ITM2C (UniProt Q9NQX7) | -0.078 | -0.019 | 0.013 | -0.297 | -0.023 | 0.062 | -0.029 | 0.052 |  |  |  | -0.069 | -0.07 | -0.063 | -0.186 | -0.445 (active) | 0.036 |  | -0.368 | 
4 | MELK (UniProt Q14680) | 0.067 | -0.067 | 0.018 | 0.027 | 0.033 | 0.009 |  | 0.031 | -0.027 | -0.086 | 0.021 | 0.032 | -0.84 (active) |  | -0.085 | 0.092 |  | 0.013 | 0.337 | 0.011
5 | MAP3K20 isoform 2 (UniProt Q9NYL2) | -0.002 | -0.128 | 0.051 | 0.052 | -0.091 |  |  | -0.168 | -0.004 | 0.007 | -0.164 |  | -0.126 |  | 0.078 | 0.089 |  | -0.021 | 0.01 | -0.071
6 | MED25 isoform 3 (UniProt Q71SY5) | -0.038 | 0.026 |  | 0.005 | 0.048 | -0.031 | 0.062 | 0.057 | 0.057 | 0.07 | -0.087 | 0.039 | -0.086 | -0.099 |  | 0.016 | -0.061 | 0.173 | -0.03 | 0.053
7 | IRF3 (UniProt Q14653) | 0.042 | 0.056 | 0.019 | -0.022 | 0.046 | -0.022 | -0.036 | 0 | -0.055 | -0.008 | 0.002 | 0.13 | -0.019 | -0.037 | 0 | -0.065 | -0.015 | -0.002 | 0.04 | 0.02
8 | MED17 (UniProt Q9NVC6) | 0.017 | 0.064 | -0.077 | 0.072 | -0.083 |  | 0.094 | -0.034 | -0.194 | -0.047 | -0.076 |  | -0.371 (active) | 0.12 | -0.022 | -0.209 | 0.119 | 0.124 | -0.056 | 0.182
9 | MAP4 isoform 5 (UniProt P27816) | 0.056 | -0.214 | 0.038 | -0.067 | -0.031 | -0.116 | -0.051 | 0.152 |  |  |  | 0.076 | 0.142 | -0.019 | 0.052 | 0.083 | 0.014 |  | 0.298 | 
10 | KMT2C isoform 3 (UniProt Q8NEZ4) | 0.038 | -0.032 | 0.006 | 0.012 | 0.078 | 0.021 | -0.194 | -0.056 | 0.003 | 0.018 |  | 0.007 | -0.02 | 0.074 | -0.044 | -0.06 | 0.191 |  | 0.002 | 0.049
11 | IP6K1 (UniProt Q92551) | -0.054 | 0.017 | -0.24 | 0 | 0.25 | -0.025 | -0.088 | 0.142 | -0.083 | 0.067 |  | 0.05 | -0.154 | -0.159 | -0.295 | -0.667 (active) | 0.069 |  |  | 0.095
12 | ITGA2B (UniProt P08514) | -0.046 | -0.051 | 0.023 | 0.06 | -0.023 |  | 0 | -0.133 | 0.065 | -0.13 | -0.045 |  | -0.045 | 0.054 | -0.172 | 0.462 | 0.026 | -0.064 | 0.099 | -0.121
13 | LGALS8 isoform 2 (UniProt O00214) | -0.011 | -0.034 | -0.282 | 0.062 | -0.038 | -0.059 |  | 0.036 | 0.043 | 0.039 | -0.027 | -0.262 | 0.049 |  | 0.092 | 0.123 |  | 0.11 |  | 0.096
14 | MFF (UniProt Q9GZY8) | 0.02 | -0.022 | 0.011 | -0.024 | 0.107 | 0.057 | -0.008 | -0.062 | 0.007 | 0.032 | 0.038 | 0.025 | -0.228 | 0.018 | 0.002 | -0.074 | 0.048 | -0.012 | 0.124 | -0.042
15 | MIEN1 (UniProt Q9BRT3) | 0.023 | 0.048 | 0.046 | -0.02 | 0.033 | 0.099 | 0.035 | -0.065 | 0.024 | -0.076 | 0.105 | -0.029 | -0.051 | -0.075 | -0.091 | 0.074 | -0.036 | 0.019 | 0.004 | 0.045
16 | MFSD8 (UniProt Q8NHS3) | 0.047 | -0.018 | -0.012 | -0.089 | 0.009 | 0.166 | 0 | -0.054 | -0.033 | -0.091 | 0.062 | 0.13 | 0.036 | 0.19 | 0.067 | -0.446 (active) | 0.08 | 0.101 |  | 0.124
17 | LUM (UniProt P51884) | -0.147 | -0.043 | 0.095 | 0.039 | 0.063 |  | -0.057 | -0.068 | 0.185 | 0.307 | -0.038 |  | 0.078 | -0.054 | 0.263 | 0.124 | 0.023 | -0.068 | -0.151 | -0.256
18 | MASTL (UniProt Q96GX5) | 0.008 | 0.045 | 0.026 | -0.015 | -0.076 | 0.124 | -0.087 | 0.007 |  |  | -0.001 | -0.008 | -0.061 | 0.001 | -0.393 (active) | -0.028 | 0.138 | 0.07 | 0.022 | 
